# Vif-APOBEC3F blk – Vif-A3F binding inhibition; 390,000 tested, 0.2% active; HeLa A3F-eYFP + Vif (tagged APOBEC3F with the HIV-1 protein that degrades it), YFP fluorescence increase; Potency, µM (highest dose often 46.1 µM), inactives show top-dose activity, negative = active; note: % of control where 0% means no effect; nearly all actives have a fitted effect of over 65% in size
#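 Fluorescence increase (Ex 488/Em 500-530) after overnight compound treatment at 37 deg C flags inhibition of Vif-driven A3F-eYFP loss in stable HeLa A3F-eYFP/Vif cells seeded overnight beforehand.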
# Vif-APOBEC3G blk – Vif-A3G binding inhibition; Q9HC16; HeLa A3G-eYFP + Vif (tagged APOBEC3G with the HIV-1 protein that degrades it), YFP fluorescence, overnight; Potency, µM (highest dose often 46.1 µM), for the others: top-dose activity, negative = active, most hits filed as inhibitors; 410,000 tested, 0.076% active; note: % is set by controls: 0 for no effect and ±100 for the full control effect; nearly all actives have a fitted effect of over 60% in size
# Target sequence (Q9HC16 whole entry, looked up): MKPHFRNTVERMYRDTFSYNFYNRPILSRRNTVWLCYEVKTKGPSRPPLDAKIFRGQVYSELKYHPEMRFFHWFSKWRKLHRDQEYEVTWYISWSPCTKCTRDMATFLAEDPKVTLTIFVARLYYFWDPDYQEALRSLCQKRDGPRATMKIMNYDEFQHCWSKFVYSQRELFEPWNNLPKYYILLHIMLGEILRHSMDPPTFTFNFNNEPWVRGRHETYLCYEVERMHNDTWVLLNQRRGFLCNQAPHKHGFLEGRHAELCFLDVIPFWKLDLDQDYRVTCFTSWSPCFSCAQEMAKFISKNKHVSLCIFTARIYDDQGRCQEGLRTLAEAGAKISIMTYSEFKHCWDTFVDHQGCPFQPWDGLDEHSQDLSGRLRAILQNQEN
#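 HeLa cells stably expressing Vif and C-terminally eYFP-tagged A3G, seeded overnight at 37 deg C, then exposed to compound by pintool overnight at 37 deg C. Rise in yellow fluorescence (Ex 488/Em 500-530, Acumen) marks blocked Vif-driven A3G degradation.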
# TrxR1 substrate – is turned over as a substrate by rat TrxR1; 390,000 tested, 0.01% active; Potency, µM (top dose mostly 114 µM), for the others: at the top dose activity change, negative = substrate turnover; O89049; AID 588456; purified TrxR1 substrate turnover, NADPH consumption readout; note: % is set by controls: 0 for no effect and ±100 for the full control effect; nearly all actives have a fitted effect of over 50% in size
#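 Rat TrxR1, dispensed at 90 nM, was prereduced with 400 uM NADPH (final) for 5 min at ~22 deg C, then incubated with compound 15 min before 400 uM selenite. A first-read NADPH fluorescence drop versus no-compound background flagged substrates.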
# VDR inhibitor – blocks the human vitamin D receptor. P11473. VDR-SRC2-3 peptide fluorescence polarization, 2 h. Potency, µM, for the others: max response, negative = inhibition, most hits filed as inhibitors. 400,000 tested, 0.93% active. AID 504847; note: % is set by controls: 0 for no effect and ±100 for the full control effect
#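 Measured by FP: displacement of SRC2-3 coactivator peptide from VDR by library compounds, following a two-hour ambient incubation.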
# TrxR1 inh – blocks rat thioredoxin reductase 1. O89049. recombinant rTrxR1, NADPH fluorescence consumption, selenite substrate. Potency, µM (highest dose often 114 µM), for inactives: at the top dose activity change, negative = inhibition, actives largely listed as inhibitors. 390,000 tested, 1% active. AID 588453; note: % is set by controls: 0 for no effect and ±100 for the full control effect; nearly all actives have a fitted effect of over 65% in size
#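 Rat TrxR1 (90 nM in the dispensed reagent) was pre-reduced with 400 uM NADPH for 5 min at room temperature, then incubated with compound for 15 min. After 400 uM selenite was added, NADPH fluorescence (Ex 340/Em 450 nm) was followed for 8 min.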
# The depositor's hits bear a star; ? = inconclusive; / = not tested or not shown; ! = not confirmed by another sample; [ ] = dose if it differs, or a comment. Rows were chosen to be rich in hits. Some 1.8% of all compounds tested hit in one or more screens of this group. Calls come from the whole dose curve; as a rule, active = well fitted curve in the direction sought with a large enough effect; inconclusive = small, poorly fitted or top-dose-only effect, or another doubt; inactive = no such curve, though single readings can be large; an effect the other way counts as inactive or inconclusive. Potency is the fitted concentration of half-maximal effect.
SMILES,Vif-APOBEC3F blk,Vif-APOBEC3G blk,TrxR1 substrate,VDR inhibitor,TrxR1 inh
COc1cccc(-c2nn(Cc3ccccc3)cc2C(=O)O)c1,-4%,4%,5%,9%,13%
N#Cc1cccc(NC(=O)N2CC3(CCN(C(=O)Oc4ccccc4)CC3)C2)c1,/,/,/,-5%,/
CCOc1cc(/C=C2\C(=O)NC(=O)N(CCc3ccc(F)cc3)C2=O)ccc1O,?,-19%,-5%,?,11µM*
CCOc1cc(C=C2C(=O)NC(=O)NC2=O)ccc1OS(=O)(=O)c1ccccc1,-1%,0%,3%[57.1 µM],79µM*,?
COc1cc2c(cc1/C=C/[N+](=O)[O-])OCO2,14%,?,5%,25µM*,?
C[C@]12CC[C@@H]3c4ccc(OC(=O)N(CCCl)CCCl)cc4CC[C@H]3[C@@H]1CC[C@@H]2O,/,/,/,50µM*,/
CCCCC/C=C\C/C=C\C/C=C\C/C=C\CCCC(=O)N(Cc1ccc(O)c(Cl)c1)Cc1ccc(O)c(Cl)c1,/,/,/,14µM*,/
Cc1cc(OCC(=O)N2CCN(CCc3ccncc3)CC2)ccc1Cl,2%,-2%,-2%,8%,?
N#CC(C#N)=Cc1ccc(C=C(C#N)C#N)cc1,-17%,?,-5%,?,7.9µM*
CCOC(=O)N1CCN(/[N+]([O-])=N/Oc2ccc([N+](=O)[O-])cc2[N+](=O)[O-])CC1C (configuration not stated),/,2%,-16%,56µM*,?
CSc1ncc(/C=C2/C(=O)NC(=O)N(c3ccc(C(C)C)cc3)C2=O)cn1,-9%,0%,0%,?,10µM*
C=CCN1C(=O)NC(=O)/C(=C/c2ccc(OC)c(CSc3ccccn3)c2)C1=O,-19%,-9%,12%[57.1 µM],71µM*,?
O=C1Nc2cc(Cl)c(Cl)cc2N2CCNC[C@H]12,/,/,/,25µM*,/
CCCCCCCCCC[n+]1cccc([C@@H]2CCCN2C)c1,/,/,/,-22%,/
COc1cc2c(cc1OC)-c1c(OC)c(OC)cc3c1[C@H](C2)N(C)CC3,-8%,-1%,10%,-3%,-21%
Cn1nc(-c2ccccc2)nc2c(=O)n(C)c(=O)nc1-2,/,-12%,40µM*,-24%,?
CN1C[C@H](CO)C=C2c3cccc4[nH]cc(c34)C[C@@H]21,/,/,/,-5%,/
CCOP(=S)(OCC)Oc1ncn(-c2ccccc2)n1,/,/,/,14µM*,/
O=[N+]([O-])/C=C/c1ccc2c(c1)OCO2,/,/,12%[57.1 µM],7.1µM*,10µM*
COC(=O)C1=CO[C@@H](C)[C@@H]2CN3CCc4c([nH]c5cc(OC)ccc45)[C@@H]3C[C@H]12,/,/,/,79µM*,/
CN[C@@H](C)[C@H](O)c1ccccc1,/,0%,-2%,/,25µM*!
CCCCCCCCCCCCCC(=O)O[C@@H]1[C@@H](C)[C@@]2(O)[C@H](C=C(CO)C[C@]3(O)C(=O)C(C)=C[C@@H]23)[C@@H]2C(C)(C)C12OC(C)=O (some centres not stated),/,/,/,-3%,/
O=C(Nc1ccc(OC(=O)N2CCCC2)cc1)N1CCOCC1,-4%,-1%,4%[57.1 µM],-10%,4%[57.1 µM]
Cc1cc(=O)oc2c(C)c(OC3CCCCC3=O)ccc12 (configuration not stated),-3%,1%,67%,-10%,?
Cc1ccc2c(c1)=NC(=O)/C(=C/c1c(O)[nH]c(=O)[nH]c1=O)C=2,7%,1%,5%,79µM*,?
SMILES,Vif-APOBEC3F blk,Vif-APOBEC3G blk,TrxR1 substrate,VDR inhibitor,TrxR1 inh
CC(N)(COP(=O)(O)Oc1ccccc1)C(=O)O (configuration not stated),/,/,/,23%,/
N#C/C(=C/c1ccc(O)c(O)c1)C(N)=S,/,/,?,40µM*,?
COCCNC(=O)c1c(NC(=O)c2ccc(Br)o2)n(Cc2ccccc2)c2nc3ccccc3nc12,11µM*,?,23%,?,-36%
C[C@]12CC[C@H](O)C[C@H]1CCC1C2CC[C@]2(C)[C@@H](c3ccc(=O)oc3)C[C@H]3O[C@]132 (some centres not stated),/,-8%,0%,?,16%
CC(=O)Nc1ccc(C=C2C(=O)NC(=O)NC2=O)cc1,-10%,2%,12%[57.1 µM],?,-50%[57.1 µM]
CCCCC/C=C\C/C=C\CCCCCCCCCC(=O)NCCO,/,/,/,-13%,/
O=C(Cn1c(=O)n(Cc2ccccc2)c(=O)c2sc3ccccc3c21)NCc1ccccc1Cl,?,5%,10%,9%,21%
CCC(C)N1C(=O)/C(=C\c2cc3c4c(c2)CCCN4CCC3)C(=O)NC1=S (configuration not stated),-28%,-9%,-1%,?,32µM*
O=C1NC(=O)N(Cc2ccccc2)C(=O)/C1=C\C=C\c1ccco1,?,-2%,-6%[57.1 µM],?,?
C[n+]1c2cc(N)ccc2cc2ccc(N)cc21,-26%,1%,-11%,25µM*!,-6%
O=C1NC(=O)N(Cc2ccc(F)cc2)C(=O)/C1=C\c1ccoc1,25µM*,2%,9%[57.1 µM],-1%,5%[57.1 µM]
Cc1ccc(N2C(=O)NC(=O)/C(=C\C=C\c3ccco3)C2=O)cc1C,22µM*,?,-2%,?,50µM*
CCCCC/C=C\C/C=C\C/C=C\C/C=C\CCCC(=O)NCc1ccoc1,/,/,/,22µM*,/
O=C1NC(=O)C(Nc2ccc(Cl)c(Cl)c2)C(=O)N1,-13%,5%,2%[57.1 µM],40µM*,-5%[57.1 µM]
C=CCN1C(=O)NC(=O)/C(=C/C=C/c2ccccc2)C1=O,-17%,-8%,10%[57.1 µM],?,?
CN1C(=O)/C(=C\c2ccc(N3CCCCCC3)cc2)C(=O)NC1=S,?,0%,-2%,?,20µM*
CCCN1CCC[C@@H]2Cc3cn[nH]c3C[C@H]21,/,/,/,0%,/
CN(N=O)c1cc(O)ccc1O,/,-19%,3%[57.1 µM],45µM*,0.75µM*
CN(C)CC(C(=O)Cc1ccccc1)c1ccccc1 (configuration not stated),1%,-34%,16%[57.1 µM],35µM*,-54%[57.1 µM]
Cc1ccc(CNC(=O)CCCn2c(=O)c3sccc3n(CC(=O)Nc3c(C)cccc3C)c2=O)cc1,6%,-8%,2%,-10%,10%
CC12CCC3C4CCC(=O)C(O)=C4CCC3C1CCC2OC(=O)CCC1CCCC1 (configuration not stated),/,/,/,0%,/

# Bioassay records from PubChem.
